We go through 17 compounds from the supplement of paper PMC10811239.

The structures appear in SMILES notation.

The subject of the test is LEGO organoid PTN (PTEN-/-; TP53-/-; NF1-/-). In words: bioluminescence (viable cell) signal fold change after vs before treatment, normalised to DMSO (ratio); higher = more tumour cell growth / less inhibition. As to conditions: 10 µM; treatment time 6 days. As to the method:
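Luc2-labelled iPSC-derived glioblastoma-like organoids (LEGOs, genotypes PT = PTEN-/-;TP53-/-, PTCC = plus CDKN2A/B-/-, PTN = plus NF1-/-) were treated with 10 uM drug for 6 days (applied every other day) at 37 C. Bioluminescence imaging was done before treatment and 2 days after the last dose. BLI signals were normalised to the DMSO control on the same day and then to the pre-treatment signal (N=3).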
On to `CN[C@@H]1C[C@H]2O[C@@](C)([C@@H]1OC)n1c3ccccc3c3c4c(c5c6ccccc6n2c5c31)C(=O)NC4` [Staurosporine], for which the bioluminescence is 0.
As for `CC[C@@H](C(N)=O)N1CCCC1=O` [Levetiracetam], the bioluminescence came out at 0.81.
Under `CCN(C)C(=O)Oc1cccc([C@H](C)N(C)C)c1.O=C(O)[C@H](O)[C@@H](O)C(=O)O` [Rivastigmine tartrate] stands 1.33.
Consider `CCOC(=O)c1cncn1[C@H](C)c1ccccc1` [Etomidate], for which the bioluminescence is 2.17.
With `COc1cc2c(cc1OC)[C@@H]1CC(=O)[C@@H](CC(C)C)CN1CC2.COc1cc2c(cc1OC)[C@H]1CC(=O)[C@H](CC(C)C)CN1CC2` [Tetrabenazine], the bioluminescence came out at 0.557.
Next, `O=C(O)CCCc1ccc(N(CCCl)CCCl)cc1` [Chloroambucil]: 1.36.
`CCC1(c2ccc(N)cc2)CCC(=O)NC1=O` (configuration not stated) [Aminoglutethimide]: the bioluminescence came out at 1.07.
Under `COc1ccc(C(CN(C)C)C2(O)CCCCC2)cc1.Cl` (configuration not stated) [Venlafaxine hydrochloride] stands 1.33.
`Cc1cccc([C@H](C)c2cnc[nH]2)c1C.Cl` [Dexmedetomidine HCl]: the bioluminescence worked out at 0.581.
Next, `CC(C)c1cccc(C(C)C)c1O` [Propofol]: 1.2; `Cc1n[nH]cc1-c1cc2[nH]c([C@@H]3CC4CCN3CC4)nc(=O)c2s1` [Simurosertib]: 1.05; `CC(C)C[C@H]1C(=O)N2CCC[C@H]2[C@]2(O)O[C@](NC(=O)[C@@H]3C[C@@H]4c5cccc6[nH]cc(c56)C[C@H]4N(C)C3)(C(C)C)C(=O)N12.CC(C)[C@@]1(NC(=O)[C@@H]2C[C@@H]3c4cccc5[nH]cc(c45)C[C@H]3N(C)C2)O[C@@]2(O)[C@@H]3CCCN3C(=O)[C@H](Cc3ccccc3)N2C1=O.CC(C)[C@H]1C(=O)N2CCC[C@H]2[C@]2(O)O[C@](NC(=O)[C@@H]3C[C@@H]4c5cccc6[nH]cc(c56)C[C@H]4N(C)C3)(C(C)C)C(=O)N12.CCC(C)[C@H]1C(=O)N2CCC[C@H]2[C@]2(O)O[C@](NC(=O)[C@@H]3C[C@@H]4c5cccc6[nH]cc(c56)C[C@H]4N(C)C3)(C(C)C)C(=O)N12.CS(=O)(=O)O` [Dihydroergotoxine mesylate]: 1.88.
For the compound `NCC1(CC(=O)O)CCCCC1` [Gabapentin], the bioluminescence was 0.585.
Turning to `Cl.Cn1c(CCCC(=O)O)nc2cc(N(CCCl)CCCl)ccc21` [Bendamustine hydrochloride], the bioluminescence turned out to be 1.14.
In the case of `NCC(CC(=O)O)c1ccc(Cl)cc1` (configuration not stated) [Baclofen], the bioluminescence came to 1.95.
`CCN(C)C(=O)Oc1cccc([C@H](C)N(C)C)c1` [Rivastigmine]: the bioluminescence amounted to 1.18.
For `CN(C)C(=O)Oc1ccc[n+](C)c1.[Br-]` [Mestinon], the bioluminescence amounted to 0.642.
